Measured values published in PubChem BioAssay (NCATS).
Records with an inconclusive call do not appear. Unless noted, the call rests on the fitted dose curve; in most records, active means well fitted curve in either direction with a large enough effect (not every such curve was filed as active); inconclusive means small, poorly fitted or top-dose-only effect, or another doubt; inactive means flat fitted curve, though single readings scatter.

Columns and labels:
[1] = AP1 Signaling Pathway (AID 357); details: ME-180 AP-1-bla reporter, EGF-induced, beta-lactamase ratio, 5 h; at 17.2 µM (top of the series) unless noted;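 further: ME-180 reporter cells stimulated with EGF at its EC50 level; on the % scale 0 is the no-effect control and ±100 the full control effect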
Summary of the method: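 In this screen, ME-180 cells in Opti-MEM with 0.5% dialyzed FBS received EC50 EGF and compound titrations for 5 h. AP-1 reporter beta-lactamase was detected via CCF4 ratio, giving AC50 for positive and negative modulators.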

[2] = Stat Signaling Pathway (AID 446); details: ME-180 SIE beta-lactamase reporter, IL-6 stimulated, 5 h; at 17.2 µM (top of the series) unless noted;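 further: ME-180 cervical cancer cells given 40 pM IL-6 alongside compound; SIE-controlled beta-lactamase reporter measured as 460/530 nm FRET emission ratio; on the % scale 0 is the no-effect control and ±100 the full control effect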
Summary of the method: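 Reporter line: ME-180 cervical carcinoma, SIE-beta-lactamase. Treatment: compound with 40 pM IL-6, 5 hrs, 37 C, in low-serum OPTI-MEM with 10 mM HEPES pH 7.3. Detection: 460/530 nm fluorescence.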

[3] = target: Glucocorticoid receptor (Homo sapiens) (UniProt P04150); experiment: GR-GFP Redistribution (AID 450;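 active means compounds whose dose series gives a full or clear partial fitted curve of increased nuclear translocation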; further: potency means the concentration at half of the fitted maximal effect)
Chain of Glucocorticoid receptor (Homo sapiens) (P04150 whole entry, looked up): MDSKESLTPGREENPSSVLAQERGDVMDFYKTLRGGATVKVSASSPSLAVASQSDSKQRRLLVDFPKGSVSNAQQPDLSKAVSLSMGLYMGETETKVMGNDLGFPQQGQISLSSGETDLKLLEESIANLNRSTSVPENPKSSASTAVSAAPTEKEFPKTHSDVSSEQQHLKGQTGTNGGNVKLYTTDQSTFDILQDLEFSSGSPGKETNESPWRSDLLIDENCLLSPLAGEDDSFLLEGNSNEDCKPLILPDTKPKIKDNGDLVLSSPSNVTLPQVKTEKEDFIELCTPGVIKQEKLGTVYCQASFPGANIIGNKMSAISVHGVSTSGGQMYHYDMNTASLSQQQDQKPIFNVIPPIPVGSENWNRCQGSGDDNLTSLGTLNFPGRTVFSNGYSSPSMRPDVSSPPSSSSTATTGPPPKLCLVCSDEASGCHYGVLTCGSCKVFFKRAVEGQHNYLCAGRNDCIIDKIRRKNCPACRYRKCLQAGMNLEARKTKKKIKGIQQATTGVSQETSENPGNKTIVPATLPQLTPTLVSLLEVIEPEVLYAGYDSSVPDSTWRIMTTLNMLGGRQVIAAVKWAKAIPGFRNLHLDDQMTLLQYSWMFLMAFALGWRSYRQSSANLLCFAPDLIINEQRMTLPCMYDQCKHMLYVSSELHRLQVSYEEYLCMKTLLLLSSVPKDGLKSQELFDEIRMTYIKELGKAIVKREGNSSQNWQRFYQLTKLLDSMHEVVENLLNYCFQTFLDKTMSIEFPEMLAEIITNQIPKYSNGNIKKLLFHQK

CCCc1nc(NC2CCCCC2)c(C#N)c2c1COC(C)(C)C2
inactive: activity change, negative = inhibition [1] 16.4% | activity, negative = inhibition [2] 25.5% | Potency [3] > 20.6 µM

COc1cccc(C(=O)OCCN(C)C(C)(C)C)c1
inactive: activity change, negative = inhibition [1] 2.79% | activity, negative = inhibition [2] 3.74% | Potency [3] > 20.6 µM

CN1CCN(C(=O)CSc2nc(-c3cccs3)ccc2C#N)CC1
inactive: activity change, negative = inhibition [1] -11% | activity, negative = inhibition [2] -1.05% | Potency [3] > 20.6 µM

CCSc1nc2sc3c(c2c(=O)n1C1CCCCC1)CCN(C)C3
inactive: activity change, negative = inhibition [1] 4.46% | activity, negative = inhibition [2] 24.3% | Potency [3] > 20.6 µM
